A selection: hits, their analogues and other compounds. The true share with any hit is near 1.5%.
MEX-5 binding – C. elegans MEX-5 TCR-2 RNA binding activity. activity score (negative = inhibition of binding), % at 10 µM. MEX-5/FITC-TCR2 RNA binding, fluorescence polarization; hits give low values. Q9XUB2. 0.38% of 300,000 active;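 active means inhibition past about -25% in most replicates, and total fluorescence under double the plate's negative control median, limit read from the data; inconclusive means replicates evenly split on the limit, or fluorescence at least double controls; inactive means too little inhibition in most replicates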;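 further: 0% = DMSO and -100% = 5 µM competing unlabeled TCR2 RNA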
eLon inh – inhibits E. coli Lon protease; P0A9M0; purified E. coli Lon protease, fluorescence polarization; inhibition, % at 7.94 µM; 0.42% of 360,000 active; in the data active means inhibition above about 13%, passing the limit was not always enough;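 further: 0% = enzyme with probe and DMSO and 100% = no enzyme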
BCLXL inh – Bcl-xL (human) inhibition | Q07817 | GST-Bcl-xL / FITC-Bim BH3 peptide fluorescence polarization | inhibition, % at 10.9 µM | 0.7% of 320,000 active;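 active means inhibition above the mean of all tested compounds plus 3 SD, cutoff set per campaign, cut at about 30% in these data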;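 further: 0% = DMSO wells and 100% = unlabeled Bim-BH3 peptide competitor; inhibitors lower millipolarization by displacing the labeled peptide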
Target sequence (Q07817 whole entry, looked up): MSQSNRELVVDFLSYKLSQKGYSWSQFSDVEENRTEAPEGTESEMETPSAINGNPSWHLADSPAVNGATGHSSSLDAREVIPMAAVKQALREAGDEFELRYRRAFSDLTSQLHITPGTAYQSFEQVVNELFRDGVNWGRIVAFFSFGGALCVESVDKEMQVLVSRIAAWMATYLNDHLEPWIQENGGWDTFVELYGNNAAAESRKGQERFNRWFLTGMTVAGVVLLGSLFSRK
EBV gp42 block – blocks Epstein-Barr virus glycoprotein 42 binding; AID 1085; Q1HVG2; inhibition, % (tested at 21.74 µM); Fluorescence polarization binding assay, mP read-out; 0.42% of 220,000 active; in the data active means inhibition above about 50%
Target sequence (Q1HVG2 whole entry, looked up): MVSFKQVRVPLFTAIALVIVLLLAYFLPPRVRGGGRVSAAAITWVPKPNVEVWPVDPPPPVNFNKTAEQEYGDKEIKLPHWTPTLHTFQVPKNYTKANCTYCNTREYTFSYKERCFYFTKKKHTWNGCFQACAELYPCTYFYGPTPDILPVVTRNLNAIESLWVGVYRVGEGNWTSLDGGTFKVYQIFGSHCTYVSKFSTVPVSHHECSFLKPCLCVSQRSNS
GLD-1 RNA inh – GLD-1-TGE RNA interaction inhibition (C. elegans) | Q17339 | purified GLD-1 + fluorescein TGE RNA, fluorescence polarization | inhibition, % at 5.96 µM | 0.44% of 320,000 active | AID 2280;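 active means percent inhibition above a per-plate cutoff, the plate mean of test compounds plus 3 SD, cut at about 30% in these data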;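 further: 0% = DMSO wells with GLD-1 and probe and 100% = wells lacking GLD-1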
MCL1-BIM inh – disrupts human MCL1 binding to BIM-BH3 peptide. Q07820. GST-MCL1 / FITC-Bim-BH3 fluorescence polarization. inhibition, % at 10.9 µM. 0.68% of 320,000 active. AID 2057;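 active means inhibition above the mean inhibition of all tested compounds plus 3 SD, set per campaign, cut at about 40% in these data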;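 further: 0% = DMSO wells and 100% = unlabeled Bim-BH3 peptide control; higher means more loss of mP so more displacement of Bim peptide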
BCLXL inh confirm – counter-screen for MCL1 inhibitors: confirmation of human Bcl-xL inhibitors. shares compounds with MCL1-BIM inh. GST-Bcl-xL / FITC-Bim BH3 peptide FP binding. inhibition, % at 10.9 µM. 54% of 1,700 active;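 active means inhibition above a cutoff equal to the mean inhibition of all tested compounds plus 3 SD, cut at about 30% in these data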;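 further: 0% = DMSO wells and 100% = unlabeled Bim BH3 control peptide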
MCL1 BIM confirm – confirmation of human MCL1 and BIM-BH3 interaction inhibitors | GST-MCL1 / FITC-Bim-BH3 fluorescence polarization | 61% of 1,700 active | inhibition, % at 10.9 µM | shares compounds with MCL1-BIM inh;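 active means inhibition above the average of all tested compounds plus 3 SD, cut at about 40% in these data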;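 further: 0% = DMSO wells and 100% = unlabeled Bim-BH3 control peptide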
GLD-1 TGE cf – confirmation of C. elegans GLD-1 TGE RNA binding inhibitors | GLD-1/FL-TGE RNA fluorescence polarization, biochemical | inhibition, % at 5.96 µM | AID 2459 | 10% of 550 active | shares compounds with GLD-1 RNA inh;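 active means average inhibition across triplicates above the hit cutoff set in the primary screen, cut at about 32% in these data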;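 further: 0% = GLD-1 with RNA probe and DMSO and 100% = wells lacking GLD-1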
E coli Lon conf – confirmation of E. coli Lon protease inhibitors. shares compounds with eLon inh. purified E. coli Lon, fluorescence polarization. inhibition, % at 7.94 µM. 31% of 1,400 active; in the data active means inhibition above about 16%;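 further: 0% = enzyme with probe and DMSO and 100% = no enzyme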
Active calls of the source: *; ? = inconclusive; . = not tested or not shown; + = active, no number.

SMILES	MEX-5 binding	eLon inh	BCLXL inh	EBV gp42 block	GLD-1 RNA inh	MCL1-BIM inh	BCLXL inh confirm	MCL1 BIM confirm	E coli Lon conf	others
c1ccc2c(c1)CCCN2Cc1nnnn1CC1CCCO1 (stereo not given)	-14.3	73.5*	161.9*	70.7*	107.5*	196.0*	102.0*	124.0*	34.9*
O=C1c2cccc3c(O)ccc(c23)C(=O)N1Cc1ccccc1	?	+	+	187.0*	+	+	+	+	+
COc1ccc(NC(=O)Nc2ccc([N+](=O)[O-])cc2)cn1	-7.9	19.5*	68.2*	.	46.1*	71.0*	38.2*	53.3*	1.5
O=C1CCN2C=Nc3cccc4ccc1c2c34	?	+	+	137.2*	169.2*	+	191.8*	+	+
O=C(NCCc1ccc(Cl)cc1)C1CCN(C(=O)c2sccc2-n2cccc2)CC1	-0.7	3.9	8.6	4.8	2.0	7.7	.	.	.
CCOc1cc(/C=C2\CCCc3c2nc2ccccc2c3C(=O)O)ccc1OC	-16.3	114.9*	142.6*	.	144.7*	165.7*	15.4	11.7	66.2*
O=c1[nH]nc(CNc2ccc(O)cc2)c2ccccc12	-52.4*	51.4*	79.2*	6.1	89.0*	76.3*	51.5*	41.2*	-10.9
COC(=O)c1ccc2c(c1)SC1=C(CCCC1=O)N2	-2.0	34.9*	148.5*	145.5*	96.2*	176.8*	118.2*	161.0*	100.3*	GLD-1 TGE cf=47.9*
COc1ccc(Br)cc1C1=CC(=O)C[C@H](c2ccc(F)cc2)C1	.	3.7	.	.	.	.	.	.	.
O=C(N/N=C/c1sc(=O)[nH]c1-[n+]1ccc2ccccc2c1)c1ccccc1[O-]	-13.7	133.5*	156.0*	.	164.6*	178.3*	30.8*	32.2	48.2*
Cc1ccc(NC(=O)CS(=O)CC(=O)Nc2ccccc2-c2ccc(C)o2)cc1 (stereo not given)	0.7	114.2*	72.2*	.	65.8*	88.3*	10.0	8.8	0.2	GLD-1 TGE cf=5.8
Cn1cccc1/C=C(/C#N)C(N)=S	-2.1	0.3	5.3	-3.8	-9.2	15.0	.	.	.
Oc1ccccc1/C=N/n1c(-c2ccccc2)n[nH]c1=S	0.1	5.8	-35.1	.	2.8	-14.0	.	.	.
O=C(/C=C/c1ccccc1)NCCN1CCOCC1	0.9	2.7	3.4	1.3	-0.3	-8.0	.	.	.
C=CCn1c(=NC(=O)c2ccc(S(=O)(=O)N3CCCc4ccccc43)cc2)sc2cc(S(N)(=O)=O)ccc21	5.3	-5.7	-6.7	-8.5	3.5	-9.8	.	.	.
Cc1cc2ncn(-c3ncccc3[N+](=O)[O-])c2cc1C	-8.8	24.7*	85.5*	.	79.5*	101.7*	22.9	34.0	1.0
O=C(c1cccc([N+](=O)[O-])c1)c1ccc2c(c1)OCCOCCOCCO2	4.1	-12.9	-2.5	-7.0	4.4	0.8	.	.	.
O=C(Cc1ccc(Br)cc1)N1CCN(c2ccc(F)cc2)CC1	-0.9	-4.6	2.9	4.4	-1.0	4.0	.	.	.
CCN1C(=O)/C(=C2/Sc3ccccc3N2CC)SC1=S	-17.9	-1.7	-1.0	.	5.7	5.6	.	.	.
CCN1CCN(CC(=O)N2N=C(c3cccs3)CC2c2ccc(F)cc2)C(=O)C1=O (stereo not given)	0.1	0.4	-3.1	-6.6	3.4	-4.2	.	.	.
O=c1cc(CN2CCCc3ccccc32)nc2sccn12	?	39.1*	199.5*	38.6	-9.3	+	133.7*	166.3*	86.3*
CCn1cc([N+](=O)[O-])c(C(=O)N2CCOCC2)n1	-0.2	-1.6	4.5	-0.8	-0.5	0.6	.	.	.
CCN(CC)CCC(c1cc(OC)c(OC)c(OC)c1)c1c(O)cc(OC)cc1OC (stereo not given)	0.9	2.5	3.8	-17.3	4.6	-3.5	.	.	.
